High-throughput results from PubChem.
Many of the other results were omitted from the sample, so hits are more common in it than they were.
ROS inducer: raises reactive oxygen species in U2OS cancer cells; U2OS ROS induction, H2DCF-DA fluorescence; AID 624156; ROS induction (% of piperlongumine), % at 10 µM; 2% of 46,000 active; in the data active = ROS induction above about 79%, passing the limit was not always enough;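 note: 0% = DMSO vehicle median and 100% = reference compound median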
* = called active by the depositor.

SMILES	ROS inducer
COCCOC(=O)N1C(=O)[C@@]2(c3cc(C#CCCO)ccc31)[C@H](c1ccc(O)cc1)N1[C@H](c3ccccc3)[C@H](c3ccccc3)OC(=O)[C@H]1[C@@H]2C(N)=O	12.2
C=CCNC(=O)[C@H]1[C@@H]2C(=O)O[C@@H](c3ccccc3)[C@@H](c3ccccc3)N2[C@@H](c2ccc(OCCO)cc2)[C@]12C(=O)Nc1ccc(C#Cc3ccc(OC)cc3)cc12	13.9
CCC(Sc1nnc2c3ccccc3n(CC)c2n1)C(=O)NC(C)c1ccccc1 (centres undefined)	17.8
C[C@@H]1CN([C@@H](C)CO)C(=O)c2cccc(NC(=O)Nc3ccccc3)c2O[C@@H]1CN(C)S(C)(=O)=O	25.0
COc1ccc([Si](C)(C)[C@@H]2[C@@H](CCO)O[C@]3(C(=O)N(Cc4ccc(N5CCC5=O)cc4)c4ccccc43)[C@H]2C)cc1	127.6*
CC(C)(C)[C@]1(O)CCN2C[C@H]3c4ccccc4CCc4cccc(c43)[C@@H]2C1	12.9
COC(=O)C(CC#Cc1ccc2c(c1)[C@]1(C(=O)N2)[C@H](c2ccccc2OCCO)N2[C@H](c3ccccc3)[C@H](c3ccccc3)OC(=O)[C@H]2[C@@H]1C(=O)Nc1nc2ccccc2s1)C(=O)OC	45.9
CC1CCCCN1S(=O)(=O)c1ccc(C(=O)Nc2cccc(-c3nc4ccccc4[nH]3)c2)cc1 (centres undefined)	203.9*
COc1ccc(S(=O)(=O)N(C)C[C@H]2OCCCC[C@@H](C)Oc3ccc(NS(=O)(=O)c4ccc(Cl)cc4)cc3C(=O)N([C@H](C)CO)C[C@@H]2C)cc1	35.1
C[C@@H]1CN([C@H](C)CO)C(=O)CCCn2cc(nn2)CO[C@H]1CN(C)S(=O)(=O)c1ccc2c(c1)OCCCO2	26.8
Cc1ccc(-c2cn3c(n2)sc2cc(C(=O)O)ccc23)c(C)c1	20.2
COc1ccc([Si](C)(C)[C@@H]2[C@@H](CCO)O[C@]3(C(=O)N(Cc4ccc(N5CCCCC5=O)cc4)c4ccccc43)[C@H]2C)cc1	37.4
Cc1nn(CC(=O)Nc2ccc(F)cc2)c(C)c1[N+](=O)[O-]	3.9
O=C(CSc1nc2ccccc2c(=O)[nH]1)Nc1ccc2c(c1)OCCO2	7.4
C=CCNC(=O)[C@@H]1[C@H]2C(=O)O[C@H](c3ccccc3)[C@H](c3ccccc3)N2[C@H](c2ccccc2OCCO)[C@@]12C(=O)N(C(=O)OCCOC)c1ccc(C#Cc3ccc(OC)cc3)cc12	33.9
Cc1cc(/C=C(/C#N)S(C)(=O)=O)c2c(C)ccc(C(C)C)cc1-2	85.4*
CC(C)c1cc(NC2CCCCC2)n2c(nc3ccccc32)c1C#N	163.6*
COc1ccc(CN(C)C[C@H]2Oc3c(NC(=O)c4ccc(-c5nccs5)cc4)cccc3C(=O)N([C@H](C)CO)C[C@H]2C)cc1	14.6
COc1ccc(C(C)(C)C)cc1S(=O)(=O)NCC1CCCO1 (centres undefined)	7.8
O=C(N1CCOCC1)[C@@]1(CCS(=O)(=O)c2ccccc2)N=C(c2ccc(OCCCO)cc2)O[C@H]1c1ccccc1	11.8
CC(=O)n1c(C)c(-c2ccccc2)c2cc(Cl)ccc21	-3.8
C[C@@H]1CCCCO[C@H](CN(C)C(=O)Nc2ccc(C(F)(F)F)cc2)[C@@H](C)CN([C@H](C)CO)C(=O)c2cc(NS(=O)(=O)c3ccccc3)ccc2O1	30.4
COc1ccc(S(=O)(=O)N(C)C[C@H]2Oc3ccc(NS(=O)(=O)c4cccs4)cc3CC(=O)N([C@@H](C)CO)C[C@H]2C)cc1	-1.8
CCCN1CC=C2C(C#N)=C(N)C(C#N)(C#N)C3(C(=O)Nc4ccccc43)C2C1 (centres undefined)	38.2
C[C@@H]1CCCCO[C@@H](CN(C)S(=O)(=O)c2cccs2)[C@@H](C)CN([C@H](C)CO)C(=O)c2cc(NS(=O)(=O)c3ccccc3)ccc2O1	19.5
Cc1ccc(NC(=O)Cn2nc(C)c([N+](=O)[O-])c2C)cc1C	169.0*
